Experimental data: the supplement of paper PMC6555819

Each sequence was assayed on VDR:RXRa (NR concentration 270 nM, RXRa partner concentration 90 nM) (assay: PBM binding z-score (relative to random genomic background probes); higher = stronger binding; sequences stand for … in GC…GCGATTGACAGCGTAGAATGAAGG).
Method: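 Protein-binding microarray (Agilent 4x180K custom design, double-stranded 60-nt probes: 5' GC cap, 34-nt variable region, 24-nt constant primer region; full probe sequence given). Purified or IVT nuclear receptor:RXRα heterodimers (3:1 NR:RXRα, mostly 270:90 nM) or homodimers were incubated for 1 h in PBS with 2% milk and no ligand, then detected with Alexa488 antibodies. Fluorescence from o1-orientation probes (~5 replicates averaged) was converted to z-scores against 500 random hg19 background probes. Variable regions are seed direct-repeat (DR0–DR5) sites, all their single-nucleotide variants and half-site ablations.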
GTACCTAGGTGAATAGGTCGTTGATGAGTAGGCG showed a PBM binding z-score of 0.549. For GCTAGCAGGCCATTTTGGTCACTCAATGACGGGC, the PBM binding z-score was -0.816. Sequence GCGACTGGGGCAAAGCTGGTTACCATAAGGTTGG has a PBM binding z-score of -0.475. CTAGACAGGTGAGAAGGTAACTCAGCCTCGATTA was tested, and the PBM binding z-score was -0.342. Work on CCTGCTAGGTCAATGGTCAGCTGAAGCAGCTCGC yielded a PBM binding z-score of 0.785. CGAACTAGGTCAGAACAGGACAGTGGAGGATGAT showed a PBM binding z-score of 0.581. In the case of AGTCAAAGTTCAGGACGAGGTAGCGTAAAGCACG, the PBM binding z-score is reported as 2.43. In the case of ATACCAAGGTGATCGTGTGGTCGTTGATACTAAC, the PBM binding z-score is reported as 0.0148. Sequence AGAATGACGTTATACGTAGATCAGGGAAGAAAGT has a PBM binding z-score of -0.532. With TCATATAGGTAAACAGGTGAAAGTGCGTAAGTTA the PBM binding z-score was 1.29. CCTTACGGGTCACTGACAGGTTATAGGATTTGGA was tested, and the PBM binding z-score was 3.77. For TGAATGAGGTTAACGATCAGGGAACGTGGCGTCG, the PBM binding z-score was 1.05. In the case of CCTTACGGGTGACTGACAGGTTATAGCATTTGGA, the PBM binding z-score is reported as 0.132. In the case of AGAATGAGGTTACTAAGATCAGGGAATTGCGGTC, the PBM binding z-score is reported as 1.42. For TCTTGTAGATCAAAGGCTAAGAAAGCCGAAGCCT, the PBM binding z-score was -0.203. GCTTGTAGATCAGGGTTAAGAAAGACTAAGCTAA gave a PBM binding z-score of 0.179. TCTAGCAGGCCAAAGGGTCACTCAAGAGGTACGG gave a PBM binding z-score of 3.12. For ACTATTAGTTAAGACGAGGGCAACCGATAGGTTG, the PBM binding z-score was 0.464. Work on AGTCAAAGTTCACTAGGTAATGTAAGATTCAGCT yielded a PBM binding z-score of 3.84. GCTAGCTGGCCATTTGGGTCACTCAATGACGGGC was tested, and the PBM binding z-score was -0.155. Work on TCATATAGGTAAAAGGTGATAGTCGGTGTGGTAA yielded a PBM binding z-score of 1.13. GCAGGCAGGTGAAACGCAGGTAACTCAGGGTGGC showed a PBM binding z-score of 0.85. With TCTGCTAGGTCAGTTGGACAGCTAACGAGCTGCC the PBM binding z-score was -0.155. CGTCCAAGGTCAATGCTCGGTCAGTGAAAGCATT showed a PBM binding z-score of 4.21. In the case of CCTACTGGGCCATCAGGTCATAGATATCAACGTT, the PBM binding z-score is reported as 1.25. Sequence TCATATAAGTAAACAGGTGAAAGTCCGTAAGTTA has a PBM binding z-score of 1.28. AATCCAGGGTCATCGTAGGCCAGAGTACGCACAG showed a PBM binding z-score of 5.32. TCGAGTAGGTTACCAATGGGCCATTCAGCTTTCT showed a PBM binding z-score of 0.0845. For ATCTCTAGTTAACAAGTTCAGTGAAAGAGAGGAC, the PBM binding z-score was 2.52. ATCTCTAGGTAAGACTCGGTTCAGTGAAGAACGC was tested, and the PBM binding z-score was 1.05. In the case of TGAATAAGGTTAAAGATCAGGGAACGTGGCGTCG, the PBM binding z-score is reported as 1.37. CCTACTGGGCCAAAAAAGTCATTGATGCCGATAA showed a PBM binding z-score of -0.174. In the case of ATCGAAAGGTCGACGAGGTGAGTATTCACCGTTT, the PBM binding z-score is reported as 5.38. For ATATGTAGGTTATCGGGACATTCAGTTTGCGCAT, the PBM binding z-score was 1.04. For CGAACTAGGTCATGGACAGTGAATCTCCGCACGC, the PBM binding z-score was 1.64. With CGTCAAAGTTCAGCTAAGGTAACGTAAAGCACGC the PBM binding z-score was 3.33. TCGAGTAGGTTAGTCGGGGCATTCACCCAACATA was tested, and the PBM binding z-score was 2.41. In the case of AGTCAAAGTTCACTAGGTAACATAAGATTCAGCT, the PBM binding z-score is reported as 4.14. Work on ACTATTAGTTGAGACGAGGGCTACCGATAGGTTG yielded a PBM binding z-score of -0.103. In the case of ATCGAAAGGTCGAGGTGTGTATAGAGAAAGGGAA, the PBM binding z-score is reported as 2.32.
